# PubChem BioAssay AID463173 (ICCB-Longwood Screening Facility, Harvard Medical School, 2010)
# Among all 52,000 compounds or so, about 4,300 (8.3%) were called active. The entries come from a sample that favours actives as a whole. A number with no mark means an inactive call. Rule as the data show it: active = survival mostly below about 52% (no sharp cut-off); inactive = mostly above about 56%.
# System: DeltatarO mutant
# Assay: growth inhibition of S. aureus wild type versus tarO mutant, primary screen, teichoic acid synthesis inhibitors, RN4220, OD600 (AID 463173)
# Conditions: OD600, 18 h, hits give low values, screened at 18.75 µg/mL (by protocol)
row,Compound,survival
1,CCC(C)NC(=O)CCCc1nnc2n(CC(C)C)c(=O)c3sccc3n12 (centres undefined),94%
2,COc1cc(Cl)c(C)cc1NC(=O)CCn1c(=O)c2cccn2c2cccnc21,83%
3,Cc1ccc(-c2cc(C(F)F)n3ncc(C(=O)NCC4CCCO4)c3n2)cc1 (centres undefined),87%
4,Cc1cccc(N2CCN(S(=O)(=O)c3ccc4c(c3)C(C(C)C)C(=O)N4)CC2)c1C (centres undefined),55%
5,CN(C(=O)c1cc(-c2ccccc2)on1)C1CCCCC1,91%
6,CCCOc1ccc(CNC(=O)Cn2c(=O)oc3ccccc32)cc1,80%
7,CSc1ncc(Cl)c(C(=O)Nc2ccc(S(=O)(=O)N3CCC(C)CC3)cc2)n1,62%
8,COCc1cc(C)nc2c1C(=O)NC(c1ccc(Br)cc1)N2Cc1ccccc1 (centres undefined),69%
9,COc1cccc(CNC(=O)c2cc3c(s2)-c2ccccc2OC3)c1,42% (active)
10,Cc1nn2c(=O)cc(COC(=O)c3ccc(NC(=O)c4cccc(Br)c4)cc3)nc2s1,97%
11,CCC1(C)CC(=O)c2c(ccc3oc(C(=O)Nc4ccc(C(C)=O)cc4)c(C)c23)O1 (centres undefined),78%
12,CS(=O)(=O)c1ncc(N(Cc2ccco2)Cc2cccs2)c(C(=O)Nc2ccccc2F)n1,41% (active)
13,COc1ccc(C(=O)Nc2ccc3nc4c(c(Nc5ccc(OC)c(OC)c5)c3c2)CCCC4)c(OC)c1,87%
14,Cc1cc(Br)ccc1NC(=O)c1ccc(NS(=O)(=O)c2c(C)noc2C)cc1,59%
15,CN(C)CCNC(=O)c1ccc(-n2c(-c3ccccc3)cc3c2CCCC3)cc1,33% (active)
16,COc1ccc2c(c1)c1c(c(=O)n(Cc3ccccc3)c(=O)n1Cc1ccccc1)n2C,-1% (active)
17,CCCCSc1nnc2c(n1)OC(c1ccc(Br)s1)Nc1ccccc1-2 (centres undefined),10% (active)
18,CCC(=O)OC1CSc2nc3ccccc3n2C1 (centres undefined),76%
19,COc1cccc(CNC(=O)CCS(=O)(=O)c2cc3c4c(c2)CCN4C(=O)CC3)c1,68%
20,COc1cc2ccccc2cc1C(=O)Nc1ccc2oc(-c3cc(Br)ccc3Cl)nc2c1,75%

row,Compound,survival
1,Cc1ccc(/C=C/c2onc(C)c2S(=O)(=O)N2CCC(C(=O)N3CCN(c4ccccc4F)CC3)CC2)cc1,116%
2,Cc1cccc2c1-c1sc(C(=O)N(C)c3cccc(Cl)c3)cc1CO2,0% (active)
3,CCOCCCn1c(SCC(=O)NCCCOC)nc2c(sc3ccccc32)c1=O,126%
4,C/C(=N\NC(=O)c1ccco1)c1ccc(C)o1,80%
5,Cc1ccc(NC(=O)c2oc3ccccc3c2NC(=O)C23CC4CC(CC(C4)C2)C3)cc1,75%
6,CCc1ccc(-c2cc(C)no2)cc1S(=O)(=O)Nc1ccc(Cl)cc1,68%
7,Cc1ccc(C(=O)Nc2cccc3cccnc23)cc1Cl,72%
8,COc1cc2c(=O)c(S(=O)(=O)c3ccc(F)cc3)cn(Cc3ccccc3C)c2cc1OC,55%
9,Cc1ccc(C)c(-n2c3nc(=O)[nH]c(=O)c-3cc3c(C)nn(-c4ccccc4)c32)c1,92%
10,Cc1cccc(CNC(=O)C2CCN(c3nnc(-n4c(C)ccc4C)s3)CC2)c1,95%
11,COc1cccc(C2CC(=O)Nc3cc(OC)c(OC)c(OC)c32)c1OC(C)C (centres undefined),93%
12,N#CCN(CC#N)C(=O)Cc1cccs1,102%
13,COc1ccc(Br)cc1C(=O)Nc1cccc2ccc(C)nc12,73%
14,O=C(CSc1ncn[nH]1)N1CCOCC1,73%
15,COCCCNC(=O)c1ccc2c(c1)N(Cc1ccccc1F)C(=O)c1ccccc1S2=O (centres undefined),83%
16,COc1ccc(NC(=O)CSc2nnc(-c3cccs3)o2)cc1,54%
17,Cc1ccccc1NC(=O)/C(C#N)=C/c1ccc(Cl)cc1Cl,32% (active)
18,CCOc1cccc(C2c3[nH]c4ccccc4c3CCN2C(=O)CCC2CCCC2)c1 (centres undefined),78%
19,CCOc1ccccc1NS(=O)(=O)c1ccc(N2CCCCS2(=O)=O)cc1,97%
20,COC(=O)c1c(NC(=O)COc2ccc(Cl)cc2)sc(C)c1C,67%

row,Compound,survival
1,Cc1ccc(C(=O)Nc2ccc(-c3nc4ccccc4o3)cc2)cc1Cl,68%
2,O=C(Nc1ccc(F)c(F)c1)C(c1ccccc1)N1Cc2ccccc2C1=O (centres undefined),102%
3,CC(C)CCn1c(SCc2cccc(F)c2)nc2ccsc2c1=O,87%
4,COCCNC(=O)CCn1c(=O)[nH]c2cc(OC)c(OC)cc2c1=O,90%
5,Cc1[nH]n(-c2ccccc2)c(=O)c1C(c1cc(Cl)ccc1O)c1c(C)[nH]n(-c2ccccc2)c1=O,49%
6,CCOC(=O)CC(NC(=O)CCc1c(C)nc2cc(-c3ccccc3)nn2c1C)c1ccc(C)cc1 (centres undefined),109%
7,O=c1[nH]cnc2scc(-c3ccsc3)c12,104%
8,CCOC(=O)c1cc2c(=O)n3ccccc3nc2n(CC2CCCO2)c1=NC(=O)c1ccc(C(C)(C)C)cc1 (centres undefined),59%
9,COc1ccc(N2CCN(Cc3cc(=O)oc4ccc(OC)cc34)CC2)cc1,86%
10,CCCCN(C)C(=O)CSc1nc2ccccc2nc1Cc1ccc(C)cc1,32% (active)
11,CCOC(=O)c1cnc2c(Cl)c(Cl)ccc2c1NCCN1CCOCC1,42% (active)
12,COc1ccc(S(=O)(=O)Nc2ccc3oc4c(c3c2)CCCC4)cc1,27% (active)
13,Cc1ccccc1CNC(=O)CCC(=O)N1CC2CCCN2c2ccccc21 (centres undefined),55%
14,COc1ccc(Cl)cc1NC(=O)CCS(=O)(=O)c1cccc2nonc12,146%
15,COC(=O)c1ccc(Cl)cc1NC(=O)N1CCC(CN2CCCC2)CC1,84%
16,CCCCn1c(=O)c2oc3ccccc3c2n(Cc2ccccc2C)c1=O,55%
17,CCc1ccc(NC(=O)CCc2c(C)nc3nc(-c4cc(OC)cc(OC)c4)nn3c2C)cc1,111%
18,CN(C)c1ccc(C(CNC(=O)c2ccccc2Cl)N2CCc3ccccc32)cc1 (centres undefined),37% (active)
19,C=CCN1C(=O)C2C(C(=O)NC3CCCCC3C)C3(C)C=CC2(O3)C1C(=O)NC(C)(C)C (centres undefined),65%
